Assay outcomes from PubChem.
An excerpt weighted towards active compounds, which were near 7.1% of everything screened.
SW480 rereplic – inducers of DNA re-replication in SW480 colon cancer cells; SW480 DNA re-replication, Hoechst DNA content imaging, 48 h; 1.8% of 340,000 active; AID 624297; Potency, µM (titrated, usually from 46.1 µM), most hits filed as activators; note: nearly all actives have a fitted effect of over 55% in size
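Image-based DNA-content assay: after two days of treatment, nuclei were labelled with the DNA dye Hoechst and imaged, and hits were compounds raising the count of nuclei showing high fluorescence intensity.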
MCF10A rereplic – inducers of DNA re-replication in MCF 10A breast cells | Potency, µM (doses to about 46.1 µM), most hits filed as activators | 2.9% of 350,000 active | MCF 10A DNA re-replication, Hoechst nuclear intensity, 48 h | AID 624296; note: nearly all actives have a fitted effect of over 50% in size
ELG1 repair inh – ELG1-dependent DNA repair inhibition; HEK293T ELG1-luciferase reporter, luminescence, 16 h; DNA damage induced by 5-fluorouridine; Potency, µM (doses to about 46.1 µM), actives largely listed as inhibitors; 2.3% of 330,000 active; AID 504467; note: nearly all actives have a fitted effect of over 55% in size
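Cells (2,000 per well) received 5-fluorouridine plus test compound or DMSO and were incubated 16 hr at 37 °C, 5% CO2. Luciferase activity was read by luminescence 30 min after ONE-Glo addition; signal suppression marked inhibition of damage-induced ELG1 function.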
AT treatment – candidate therapy for ataxia-telangiectasia; Potency, µM (highest dose often 57.5 µM), most hits filed as activators; 0.19% of 320,000 active; AID 485349; F2112 A-T fibroblasts, KAP-1 phosphorylation AlphaLISA; neocarzinostatin DNA damage 30 min before lysis; note: nearly all actives have a fitted effect of over 45% in size
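ATM-like activity read as KAP-1 phosphorylation via AlphaLISA donor/acceptor antibody pairs after lysis and 6 hr at 25C. Cells were ATM-null patient fibroblasts (F2112, hTERT), dosed 60 min, then exposed to the DSB inducer NCS for 30 min.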
ELG1 genotoxic – inducers of genotoxicity in HEK293T ELG1-luciferase cells; HEK293T ELG1-luciferase reporter, luminescence, 16 h; Potency, µM (titrated, usually from 46 µM), usual class: activators; 1.3% of 330,000 active; note: nearly all actives have a fitted effect of over 60% in size
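16 hr compound incubation (37 °C, 5% CO2) of HEK293T cells carrying luciferase-tagged ELG1; luciferase then measured by ONE-Glo luminescence after 30 min at RT.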
p53 reactivator – mutant p53 re-activation in reporter cells; Potency, µM (highest dose often 92.2 µM), most hits filed as activators; 0.063% of 320,000 active; H1299 p53-A138V BP100-luciferase reporter, luminescence, 24 h; AID 504706; note: nearly all actives have a fitted effect of over 45% in size
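H1299 (p53-null), stable ts p53-A138V + BP100-Luc; 1000 cells/well, Opti-MEM/10% FBS; cpd 4 pt, 1:5; 24 h, 37 deg C, 5% CO2; detection reagent 10 min RT; luminescence.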
Each line names hits and unclear results; the compound was inactive in the other large screens; ! = not confirmed by another sample. Calls come from the whole dose curve; as a rule, active = well fitted curve in the direction sought with a large enough effect; inconclusive = small, poorly fitted or top-dose-only effect, or another doubt; inactive = no such curve, though single readings can be large; an effect the other way counts as inactive or inconclusive.

Cc1ccc(Cl)cc1N1CCN(C(=O)c2cc3c(=O)[nH]c4ccccc4c3n2C)CC1	MCF10A rereplic 18µM!, ELG1 repair inh inconclusive (no result: AT treatment)
COc1ccc(/C=C(/NC(=O)c2ccccc2)c2nc3ccccc3[nH]2)cc1OC	SW480 rereplic inconclusive, MCF10A rereplic 20.6µM
CC(C)(C)C(=O)Nc1ccccc1N1CCN(c2ccc(F)cc2)CC1	MCF10A rereplic 21µM
N#Cc1nc(COc2ccccc2F)oc1NCCc1ccccc1	MCF10A rereplic 23µM, ELG1 repair inh inconclusive, p53 reactivator inconclusive
COc1ccc(CN(C)C(=O)Cn2cnc3c(OCc4ccccc4)ncnc32)cc1OC	ELG1 repair inh inconclusive
Cc1ccc(OC(=O)c2cccc(S(=O)(=O)N(C)C)c2)c(-n2nc3ccccc3n2)c1	ELG1 repair inh inconclusive, ELG1 genotoxic 4.6µM, p53 reactivator inconclusive
COc1ccc(OC)c(NC(=O)CN(Cc2ccc(F)cc2)C2CCCCC2)c1	MCF10A rereplic 18.4µM
CCOC(=O)/C=C/S(=O)(=O)c1ccc(NC(C)=O)cc1	SW480 rereplic 2.59µM, MCF10A rereplic 2.31µM, ELG1 repair inh inconclusive
Cc1ccc(SCc2c(-c3ccccc3)nn(C)c2Cl)cc1	MCF10A rereplic 8.2µM (no result: AT treatment)
Cc1ccc(S(=O)(=O)N2CCN(C(=O)CC(C)n3nc(C)c(Cl)c3C)CC2)cc1 (stereo unspecified)	none
CC(C)[C@H](NS(=O)(=O)c1ccccc1)C(=O)OCC(=O)NC(=O)NC1CCCCC1	ELG1 repair inh 16µM
COc1ccc(S(=O)(=O)N(C)c2ccc(C(=O)NCc3ccncc3)cc2)cc1	SW480 rereplic inconclusive
Cc1ccc(C)c(-c2csc(NC(=O)c3cnccn3)n2)c1	ELG1 repair inh inconclusive
CCn1nc(NC(=O)c2ccccc2)c2cc3cccc(C)c3nc21	SW480 rereplic 11.6µM, MCF10A rereplic 6.51µM, ELG1 repair inh 7.3µM, AT treatment 22.4µM
CC(C)N(Cc1cc2ccccc2[nH]c1=O)C(=O)C1CCCCC1	none
O=[N+]([O-])c1cc([N+](=O)[O-])c2c(=Nc3ccccc3)n(-c3ccccc3)n(O)c2c1	SW480 rereplic inconclusive, MCF10A rereplic inconclusive
Cc1noc(C)c1NC(=O)Nc1ccc2c(c1)C(=O)N([C@H](C)CO)C[C@H](C)[C@@H](CN(C)S(=O)(=O)c1c(C)noc1C)O2	none
NS(=O)(=O)c1ccc(NC(=O)COc2ccc(Cl)cc2)cc1	none
Brc1cccc(-c2nc(-c3ccncc3)no2)c1	ELG1 repair inh inconclusive, ELG1 genotoxic inconclusive, p53 reactivator inconclusive
Cc1noc(/C=C/c2ccccn2)c1[N+](=O)[O-]	ELG1 repair inh 18µM (no result: p53 reactivator)
Cc1ccc(-c2cc(C(=O)Nc3ccc(S(=O)(=O)N4CC(C)OC(C)C4)cc3)[nH]n2)c(O)c1 (stereo unspecified)	none
Cc1ccc2nc(N3CCN(C(=O)c4ccc(F)cc4)CC3)c(C#N)cc2c1	ELG1 repair inh inconclusive
Clc1ccc(-n2ncc3c(N4CCCCCC4)ncnc32)cc1	ELG1 repair inh inconclusive, ELG1 genotoxic 0.15µM
COc1ccccc1N/C=C/c1onc(C)c1[N+](=O)[O-]	ELG1 repair inh inconclusive, ELG1 genotoxic inconclusive (no result: p53 reactivator)
COC(=O)CC1COc2ccccc2N1S(=O)(=O)c1ccc(Br)cc1 (stereo unspecified)	SW480 rereplic 10.3µM
Fc1cccc(-c2cc3nc(-c4ccccc4)cc(N4CCC5(CC4)OCCO5)n3n2)c1	ELG1 repair inh 23µM
COc1ccc(Cl)cc1C(=O)NNC(=O)CCNS(=O)(=O)c1ccccc1	AT treatment inconclusive
Nc1ccc2cc3ccc(N)cc3nc2c1	none (no result: ELG1 repair inh, AT treatment, ELG1 genotoxic, p53 reactivator)
COc1cc2oc3ccc(C#Cc4ccc(N)cc4)cc3c(=O)c2cc1OC	MCF10A rereplic 23µM (no result: ELG1 repair inh, AT treatment, ELG1 genotoxic, p53 reactivator)
Cc1ccc(/C=C/C(=O)N2CC(C)CC(C)C2)o1 (stereo unspecified)	SW480 rereplic 16.4µM, MCF10A rereplic 23.1µM
CCOc1ccc(C2Nc3ccc4ccccc4c3-c3c2c(=O)oc2ccccc32)cc1 (stereo unspecified)	SW480 rereplic inconclusive, MCF10A rereplic 5.17µM, ELG1 genotoxic inconclusive
CC(C)OP(=O)(c1ccc(N(C)C)cc1)C(O)c1ccc(C(C)C)cc1 (stereo unspecified)	ELG1 repair inh inconclusive
O=C(COC(=O)/C=C/c1cccc(C(F)(F)F)c1)NCCN1C(=O)CSC1=O	MCF10A rereplic 26µM
Cc1ccc(S(=O)(=O)c2c(N)n(CCC(C)C)c3nc4ccccc4nc23)cc1	SW480 rereplic 16µM, MCF10A rereplic inconclusive, ELG1 repair inh inconclusive
O=C(Cn1cnc2c(oc3nc4c(cc32)CCCC4)c1=O)Nc1cccc(Cl)c1	SW480 rereplic inconclusive, MCF10A rereplic 18µM
Cc1cc(Nc2nc3ccccc3[nH]c2=O)n(-c2ccccc2)n1	SW480 rereplic inconclusive, MCF10A rereplic inconclusive, ELG1 repair inh inconclusive, ELG1 genotoxic 21µM
Cc1cc(C)nc(NS(=O)(=O)c2ccc(NC(=O)c3cc4c(=O)n5cccc(C)c5nc4n3C)cc2)n1	SW480 rereplic 2.1µM, MCF10A rereplic 10µM
CCOC(=O)c1cc(CC)sc1NC(=O)c1cccc(N2C(=O)CCC2=O)c1	ELG1 repair inh 18.4µM
CNC(=O)c1cc2c(ccc3ccccc32)o1	ELG1 repair inh inconclusive, ELG1 genotoxic inconclusive
CCOC(=O)c1c(NC(=O)C(C)N2CCN(C(=O)c3ccco3)CC2)sc2c1CCCC2 (stereo unspecified)	MCF10A rereplic 14.6µM, ELG1 repair inh 7.31µM
COc1cccc(NC(=O)CN(c2ccccc2OC)S(=O)(=O)c2cccs2)c1	ELG1 repair inh 21µM
Oc1ccc(Br)cc1/C=N/Nc1nc(N2CCCCC2)nc(N2CCOCC2)n1	SW480 rereplic 20.6µM, ELG1 repair inh inconclusive
CS(=O)(=O)N(CC(=O)NCc1ccc(Cl)cc1)C1CCCCC1	ELG1 repair inh inconclusive
COc1ccc(-n2nc3c(c2NC(=O)COc2cccc(OC)c2)CS(=O)(=O)C3)cc1	none
COc1ccc(C(=O)Nc2nc3ccccc3s2)cc1	ELG1 repair inh inconclusive
Cc1cccn2c(=O)c3cc(C#N)c(=N)n(CCN4CCOCC4)c3nc12	none (no result: AT treatment)
CC1(C(=O)OCC(=O)Nc2ccc(S(=O)(=O)N3CCOCC3)cc2)CC1(Cl)Cl (stereo unspecified)	none
COc1ccc(-c2cc(C(F)(F)F)n3nc(C(=O)N4CCCCC4)cc3n2)cc1	none
